Compound activity as filed in PubChem.
TTR transcr act = TTR transcription activation, primary screen; SH-SY5Y TTR promoter Gaussia luciferase, luminescence; 100% = recombinant luciferase protein wells; activation, % at 16.7 µM; actives 1.3% (n = 92,000); AID 1117267;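 active = activation above the mean of all tested compounds plus 3 SD, cut at about 9.5% in these data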;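 note: cells exposed to compounds for one day before reading; 0% = median of all test compound wells on the plate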
TTR inh HuH7 = decreases TTR transcription in HuH7 cells in activator counter-screen. AID 1117279. HuH7 TTR promoter-Gaussia luciferase reporter, luminescence. shares compounds with TTR transcr act. actives 4% (n = 1,100). inhibition, % at 16.7 µM;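 active = average inhibition above the solvent-only control wells' mean plus 3 SD, cut at about 15% in these data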;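 note: 0% = cells with DMSO only and 100% = cells with inhibitor control FD; inhibitors lower well luminescence so higher value means more inhibition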
TTR act confirm = confirmation of human transthyretin transcription activators; shares compounds with TTR transcr act; SHSY5Y TTR promoter Gaussia luciferase, luminescence; 100% = purified Lucia enzyme wells, no cells; 1,100 tested, under 10 active; activation, % at 16.7 µM; AID 1117280;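 active = mean activation above a set limit taken from the earlier primary screen, cut at about 11% in these data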;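 note: 0% = DMSO-treated cells and 100% = recombinant Lucia luciferase without cells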
The depositor's hits bear a star. The sample as a whole holds a higher share of hits than the screen did.

SMILES | TTR transcr act | others
Cc1c(C(=O)O)cccc1-n1c(C)cc(C=O)c1C | -0.2
COc1ccc(S(=O)(=O)NCc2cccnc2)c(Cl)c1Cl | 2.9
Cc1ccc(NCN2C(=O)C3CC=C(Cl)CC3C2=O)cc1 (stereo not given) | -0.2
CCCCOC(=O)C1=C(C)Nc2ncnn2C1c1cc(OC)ccc1OC (stereo not given) | 0.9
O=C(NCc1cccs1)NC1CCCCC1 | 0.9
CC(C)(C)S(=O)N1Cc2ccc(CO)cc2[C@H]1CCO (stereo not given in full) | 2.8
Cc1ccccc1NC(=O)O[C@H]1CC[C@@]23CCCN2C(=O)CCC[C@H]3[C@H]1C | 0.3
CC(C)N(C[C@@H]1CSCCS(=O)(=O)N1)C1CCCCC1 | 4.4
CCn1c(O)c(N=NC(=O)c2cccs2)c2ccccc21 | 0.1
C/C(=N\NC(=O)c1c[nH]c2ccccc12)c1ccco1 | 2.1
COC(=O)[C@]12CCCCC=C1N(Cc1ccc(OC)cc1)C(=O)[C@@H]2CC(=O)NCc1cccc(C(F)(F)F)c1 | 1.0
COc1cccc(NC(=O)N2CCN(c3nc(-c4cccc(OC)c4)cs3)CC2)c1 | -4.1
Cc1ccc(Cn2c(=O)n(Cc3ccc(C(=O)NCC4COC4)cc3)c(=O)c3ccccc32)cc1 | -1.7
CCN(CC)S(=O)(=O)c1ccc(N2CCOCC2)c(NC(=O)Cc2ccc(Cl)cc2)c1 | -3.2
Cc1cccc(N(C)c2ncnc3onc(-c4ccc(F)cc4)c23)c1C | 13.0* | TTR inh HuH7=25.3*;TTR act confirm=0.3
CCNC(=O)CCc1nc(-c2ccc(C(C)C)cc2)no1 | 0.3
Cc1ccnc2nc(C(=O)OCC(=O)NCCc3ccc(Cl)cc3)nn12 | 1.1
COC(=O)[C@]12C[C@H](CC(=O)NCCc3ccccc3OC)C(=O)N(Cc3cccc4ccccc34)C1=C[C@H](C1CCCC1)O[C@@H]2C | -1.2
CC(=O)NC1(NC(C)=O)CCN(C)C(c2ccccc2)C1C (stereo not given) | 14.8* | TTR inh HuH7=-6.3;TTR act confirm=-0.5
Brc1ccc(-c2csc(N3CCC(c4nn[nH]n4)CC3)n2)cc1 | 2.0
O=C(OCC#CCSc1nnc(-c2cccc3ncccc23)o1)c1ccc(F)cc1 | -1.7
CC(=O)N(C)c1ccc(N=Nc2c(C)[nH]n(-c3ccccc3)c2=O)cc1 | 11.3* | TTR inh HuH7=-3.5;TTR act confirm=0.1
COC(=O)[C@]12C[C@H](CC(=O)NCc3cccc(C(F)(F)F)c3)C(=O)N(Cc3ccc(Cl)cc3Cl)C1=C[C@H](C(C)C)O[C@@H]2C1CC1 | 0.0
O=C(Cn1c(=O)c2cccn2c2cccnc21)NCCCN1CCN(c2ccccc2)CC1 | -0.8
COC(=O)C1=C(C)NC(=O)C1(NC(=O)c1ccncc1)C(F)(F)F (stereo not given) | -1.3
SMILES | TTR transcr act | others
Cc1cc(C(F)F)n2nc(C(=O)Nc3c(F)cc(F)cc3Br)nc2n1 | 1.0
COc1cccc(N2C(=O)C3NN=C(C(=O)CN4C(=O)c5ccccc5C4=O)C3C2=O)c1 (stereo not given) | 18.1* | TTR inh HuH7=-4.5;TTR act confirm=0.3
O=C1COc2ccccc2C(c2nnnn2Cc2ccccc2)N1Cc1cccs1 (stereo not given) | 0.9
Cc1cc(=O)n(C(C)Cc2ccccc2)n1C(C)Cc1ccccc1 (stereo not given) | 16.7* | TTR inh HuH7=-7.7;TTR act confirm=-0.4
COc1ccc(Cc2nnc(-c3ccccc3)o2)cc1 | -1.2
CCCC/C=C1/C(c2ccccc2)N(Cc2ccc(OC)cc2OC)C2=NC(c3ccccc3)CC(=O)N21 (stereo not given) | 1.7
Cc1ccc(S(=O)(=O)N(C)C[C@@H]2Oc3ccc(NS(=O)(=O)c4ccccc4)cc3CC(=O)N([C@@H](C)CO)C[C@H]2C)cc1 | -3.4
COC(=O)[C@]12C[C@H](CC(=O)NCc3ccc(C)o3)C(=O)N(Cc3ccco3)C1=C[C@H](C1CCCC1)O[C@@H]2C | 0.9
CC1C(C#N)=C(N)OC2=C1C(=O)CC(c1ccccc1)C2 (stereo not given) | 15.1* | TTR inh HuH7=-13.5;TTR act confirm=-1.0
COc1ccc(OCCNS(=O)(=O)c2ccccc2)cc1 | 1.7
COc1ccc(C(=O)NNC(=O)C(=O)Nc2ccc(C)c(Cl)c2)cc1 | 1.0
Cc1cccc(NC(=O)CCC(=O)N/N=C/c2ccco2)c1 | 9.7* | TTR inh HuH7=-15.1;TTR act confirm=0.0
Cc1ccc(NC(=S)N(C)N)cc1Cl | 1.2
CCCC(C)C(=O)NC1CCCCN(Cc2ccccc2C)C1=O (stereo not given) | 2.2
O=C(NCCc1ccccc1)OCc1cn(-c2ccccc2Cl)nn1 | -2.2
CC(C(=O)Nc1ccc(S(=O)(=O)N2CCCC2)cc1)N(C)CC(=O)Nc1cccc(F)c1 (stereo not given) | 0.4
CC(C)CNC(=O)COCc1cc(-c2ccc3c(c2)OCO3)on1 | 11.7* | TTR inh HuH7=-1.9;TTR act confirm=1.3
COc1ccc(-c2cc(C(F)(F)F)n3nc(C(=O)N4CCOCC4)nc3n2)cc1 | 2.7
c1ccc2c(c1)nc(NCc1ccc3c(c1)OCO3)n2CCN1CCOCC1 | -0.5
CC1C(=O)N(Cc2cn(CCC3OCCO3)nn2)CCS(=O)(=O)N1Cc1ccc(-c2ccncc2)cc1 (stereo not given) | -1.6
O=C(COc1ccc(F)c(Cl)c1)N[C@H]1CCCN(CC2CC2)C1 | 0.0
CC(=O)NC1(c2ccccc2)CCN(C(=O)N2CCOCC2)CC1 | 1.4
O=C(CCc1ccccc1-c1ccccc1CCNC(=O)c1cccc(F)c1)NCc1ccccc1 | -0.4
COC(=O)[C@]12C[C@H](CC(=O)NCc3ccc(C)o3)C(=O)N(Cc3cccc4ccccc34)C1=C[C@H](COCc1ccccc1)O[C@@H]2C | -0.4
COC(=O)[C@H](CCSC)NC(=O)NCc1ccccn1 | 18.6* | TTR inh HuH7=-17.3;TTR act confirm=0.9
SMILES | TTR transcr act | others
CC(C)(N[C@@H](Cc1ccccc1)C(=O)NCCCc1ccccc1)C(=O)NCc1ccccc1 | 0.6
Cc1ccc(S(=O)(=O)N2c3ccccc3C[C@H]2CC=C(c2ccccc2)c2ccccc2)cc1 | 1.3
Cc1cc2nc(-c3ccc(F)cc3)c(CC3CCCCC3)n2c(C)c1Br | 1.7
CCCNc1nc(-c2cc(-c3ccc(Cl)cc3)on2)cc(C(C)C)n1 | 11.9* | TTR inh HuH7=-12.4;TTR act confirm=0.2
Cc1ccccc1CC(=O)N1CCCC(CCC(=O)N2CCN(c3ccccn3)CC2)C1 (stereo not given) | 11.5* | TTR inh HuH7=-1.2;TTR act confirm=0.3
COc1cccc(OCc2cc(C(=O)N3CCN(C4CCCC4)CC3)no2)c1 | 0.8
Cc1nnc(SCc2nc3ccccc3[nH]2)s1 | 5.0
CC(=O)c1cc(C(C)=O)c(C)nc1C | 9.9* | TTR inh HuH7=-7.4;TTR act confirm=12.8*
Cc1ccc(C(=O)n2ccc3ccc(-c4ccc5ccn(Cc6ccccc6)c5c4)cc32)cc1 | -1.2
O=C(CSc1cccc[n+]1[O-])Nc1cc2c(cc1Cl)C(=O)c1ccccc1C2=O | -1.9
Cc1ccc(S(=O)(=O)N2C(N)=C(C(=O)NCc3ccc(Br)cc3)C(c3ccc(Cl)cc3)C2C(=O)c2ccccc2)cc1 (stereo not given) | 0.0
Cc1cc(C)n(C(=O)Cn2nc(C)c(Cl)c2C)n1 | 1.0
O=C(CSCc1ccc(Cl)cc1)NCc1ccccn1 | 11.6* | TTR inh HuH7=-14.7;TTR act confirm=0.9
COP(=O)(O)CCOCCC(CC(C)C)NC(=O)OCc1ccccc1 (stereo not given) | 1.3
O=C(Nc1nnc(C2CC2)s1)c1ccc(S(=O)(=O)c2ccccc2)cc1 | 16.0* | TTR inh HuH7=6.8;TTR act confirm=-1.4
O=S1(=O)c2ccc(N3CC[C@H](O)C3)cc2O[C@@H]2CCN1C2 | 1.3
Cc1nc2c(C)cccc2c2c1COC2 | -0.8
